GPR32 ag: activates human resolvin D1 receptor GPR32; O75388; CHO-K1 GPR32 beta-arrestin PathHunter luminescence, 90 min; zero percent set by DMSO-only wells; activation, % at 76.9 µM; hit rate 2.5% among 48,000; AID 1346428;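 active = activation of at least 60% and not above a set upper limit, about 1 call in 100 departs from these limits; inconclusive = activation of 40% to 60%, or above that upper limit; inactive = activation under 40%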; note: 0% is about no effect
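Step 1: seed CHO-K1 GPR32 beta-arrestin cells, 2,500/well, overnight at 37 °C. Step 2: add compounds, 90 min at 37 °C. Step 3: detection reagent, 1 h ambient, then luminescence.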
NTMT1 inh: NTMT1 methyltransferase inhibition; Q9BV86; NTMT1 MTase-Glo SAH luminescence, purified enzyme; Potency, µM (doses to about 114 µM), inactives show at the highest dose activity change, negative = inhibition, usual class: inhibitors; hit rate 2.5% among 59,000; AID 1645870;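 note: potency is the fitted concentration of half-maximal effect; plate controls were DMSO vehicle for no effect and no enzyme for full effect; nearly all actives have a fitted effect of over 65% in size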
GALK inhibitor: GALK (human) enzyme inhibition. P51570. recombinant GALK, Kinase-Glo ATP luminescence, 1 h. Potency, µM (highest dose often 57.5 µM), without a hit: at the highest dose activity, negative = inhibition, actives largely listed as inhibitors. 44,000 tested, under 10 active;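 note: plate controls were full GALK reaction for no effect and reaction lacking GALK for full effect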
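Human GALK (5 nM) was incubated with 35 uM ATP and 100 uM galactose in 20 mM HEPES pH 8.0 with MgCl2, NaCl, DTT and BSA for 1 h at room temperature. Remaining ATP was measured by Kinase-Glo Plus luminescence.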
B2AR arrestin ag: beta-arrestin recruitment by human beta2-adrenergic receptor ligands; P07550; HTLA Tango cells, beta-arrestin recruitment, luciferase luminescence, 18 h; Potency, µM (series often up to 46.1 µM), actives largely listed as activators; 44,000 tested, under 10 active;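 note: potency is the fitted concentration of half-maximal effect; 0% = DMSO and full agonism = EC100 isoproterenol or metaproterenol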
Target sequence (P07550 whole entry, looked up): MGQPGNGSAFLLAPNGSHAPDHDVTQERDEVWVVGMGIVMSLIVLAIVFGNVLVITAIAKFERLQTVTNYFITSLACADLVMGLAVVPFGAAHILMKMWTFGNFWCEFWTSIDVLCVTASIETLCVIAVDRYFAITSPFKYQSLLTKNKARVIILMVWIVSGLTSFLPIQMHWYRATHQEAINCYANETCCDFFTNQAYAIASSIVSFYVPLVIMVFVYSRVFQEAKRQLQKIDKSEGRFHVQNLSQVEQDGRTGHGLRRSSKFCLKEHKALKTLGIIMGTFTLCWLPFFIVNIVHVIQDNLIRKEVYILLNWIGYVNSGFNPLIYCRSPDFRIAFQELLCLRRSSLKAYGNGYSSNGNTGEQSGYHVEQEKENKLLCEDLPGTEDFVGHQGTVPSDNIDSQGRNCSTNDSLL
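Ligand-induced beta-arrestin recruitment to recombinant beta2-AR is measured via a tTA-driven luciferase reporter in Tango cells after 18 hr compound exposure at 37 degrees C. Concentrations span up to 46 microM.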
OvCa metastasis: inhibitors of ovarian cancer cell adhesion and invasion in omental model. AID 1963576. hit rate 0.1% among 46,000. Potency, µM (top dose mostly 45.8 µM), without a hit: at the highest dose activity change, negative = inhibition, usual class: inhibitors. SKOV3ip1-GFP adhesion/invasion on 3D omental model, fluorescence;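 note: potency is the fitted concentration of half-maximal effect; plate controls were DMSO wells for no effect and tomatine positive control wells for full effect; nearly all actives have a fitted effect of over 65% in size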
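Primary human omental fibroblast/mesothelial 3D culture pre-formed 48 h. SKOV3ip1-GFP cells added with compounds (0.36-46 umol/L), incubated 2 h RT/16 h 37 C, fixed; GFP cells quantified at 488/509 nm.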
PTAP-TSG101 blk: inhibitors of HIV-1 PTAP binding to human TSG101, validation. Potency, µM (series often up to 115 µM), hits mostly inhibitors. 44,000 tested, under 10 active. Fluorescence polarization, FITC-PTAP peptide/Tsg101, 20 min; note: potency is the fitted concentration of half-maximal effect; 0% is about no effect
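Fluorescence polarization binding of Tsg101 binding domain (10 uM final) to FITC-labeled PTAP-motif peptide (50 nM final) in HEPES pH 7.5/NaCl/Tween 20/EDTA/TCEP buffer; 20 min at r.t. Actives by curve class, <25 µM, efficacy <60% inhibition.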
* marks the source's active call; other numbers are inactive results; i = inactive; ? = inconclusive; · = not tested or not shown; ! = a repeat was not active; [ ] = dose if it differs, or a comment. Hits are enriched below; roughly 3.8% of the tested compounds scored in any of these assays. Unless noted, calls come from the whole dose curve; as a rule, active = well fitted curve in the direction sought with a large enough effect; inconclusive = small, poorly fitted or top-dose-only effect, or another doubt; inactive = no such curve, though single readings can be large; an effect the other way counts as inactive or inconclusive.

SMILES | GPR32 ag | NTMT1 inh | GALK inhibitor | B2AR arrestin ag | OvCa metastasis | PTAP-TSG101 blk
Cc1ccc(NC(=O)C2CCN(S(=O)(=O)c3cccc4nsnc34)CC2)cc1F | 93* | -3% | 8% | i | -12% | i
Cc1ccc(OCC(=O)Nc2nnc(SCc3cc(=O)c4ccccc4[nH]3)s2)cc1 | 120* | 9% | -6% | i | 2% | i
CCCCOc1ccc(C(=O)NCCc2csc(-c3ccc(OC)cc3)n2)cc1 | -2 | 4% | -1% | i | i | i
Cc1cccc(C(=O)Nc2c3c(nn2-c2ccc(Cl)cc2)CS(=O)(=O)C3)c1 | -19 | 5% | 1% | i | 2% | i
Cc1ccccc1Nc1nn2c(=O)c3ccc(C(=O)NCc4cccs4)cc3nc2s1 | -7 | -1% | -2% | i | i | i
Cc1ccc(NC(=O)C2CCCN2S(=O)(=O)c2ccc3c(c2)CCCC(=O)N3)cc1C (stereo unspecified) | 7 | -1% | -2% | i | i | i
Cc1ccc(-c2cnn(CC(=O)N(C)C(C)c3ccco3)c(=O)c2)cc1 (stereo unspecified) | · | 14% | · | · | · | ·
COc1cc(OC)c(C(=O)NCc2nc(-c3ccccc3)no2)cc1OC | 71* | -4% | -10% | i | i | i
Cc1ccc(Cn2c(=O)n(CCCCC(=O)NCc3ccccc3Cl)c(=O)c3ccccc32)cc1 | 10 | 12% | 1% | i | 35% | i
COC(=O)c1nnn(-c2ccc(Cl)cc2)c1C(=O)OC | -3 | ? | -1% | i | 3% | i
CC(C)(C)C1CCc2c(sc(NC(=O)Cn3nnc(-c4ccccc4Cl)n3)c2C#N)C1 (stereo unspecified) | 89* | 7% | 3% | i | i | i
C=C(C)Cn1c(SCC(=O)c2ccc(OC)cc2)nc2sc3c(c2c1=O)CCCC3 | -8 | · | 2% | i | i | i
Oc1cccc(-c2nc(N3CCOCC3)c3oc4ncccc4c3n2)c1 | · | ? | · | · | -11%[92.2 µM] | ·
Cc1ccc(CNc2ncnc3c2cnn3-c2ccc(C)cc2C)cc1 | 61* | 5% | 2% | i | -14% | i
CC(C)Oc1ccc(C(=O)Nc2nonc2-c2ccc(OC(C)C)cc2)cc1 | 5 | 17% | -14% | i | -7% | i
CCCCCCCCCCCC1=C(O)C(=O)C=C(O)C1=O | · | 45µM*! | · | · | -21% | ·
CC(C)(c1ccc(O)cc1)c1ccc(O)cc1 | 64* | -4% | · | · | · | ·
O=C(Nc1cccc(C(F)(F)F)c1)c1cc(-c2ccc3c(c2)OCCO3)on1 | 94* | -3% | 0% | i | ? | i
O=C(CC1C(=O)N(c2ccc(F)cc2)C(=O)N1Cc1ccc2c(c1)OCO2)Nc1ccc(F)cc1 (stereo unspecified) | 1 | 2% | 8% | i | 6% | i
O=C(O)CO.[NH2-].[NH2-].[Pt+2] | · | 20%[57.5 µM] | · | · | -5% | ·
Cc1n[nH]c(C)c1S(=O)(=O)N(CC(=O)Nc1ccc(C(F)(F)F)cc1)c1ccc(C(C)C)cc1 | 12 | 14% | 9% | i | ? | i
CCOC(=O)c1ccc(NC(=O)CCn2ccc(C)n2)cc1 | -4 | 7% | -2% | i | -4% | i
Cc1ccc(CNC(=O)C2CCCN(c3nc4c(C)cc(C)cc4s3)C2)cc1 (stereo unspecified) | 7 | 0% | -1% | i | 4% | i
Cc1cc(Nc2ncc3cc(-c4c(Cl)cccc4Cl)c(=O)n(C)c3n2)ccc1F | · | 12%[57.5 µM] | · | · | · | ·
COc1ccc(-c2nc3scc(CCNS(=O)(=O)c4ccc(F)c(C(F)(F)F)c4)n3n2)cc1OC | -10 | -4% | -3% | i | i | i
CCOC(=O)c1c(C)[nH]c(C)c1S(=O)(=O)N1CCC(C(=O)Nc2ccc(OC)c(OC)c2)CC1 | -3 | 7% | -7% | i | -1% | i

Compound activity deposited in PubChem by National Center for Advancing Translational Sciences (NCATS).
